Results on 34 targets are retold here after the supplement of paper PMC10849652.

Of roughly 8,800 targets only a part is listed; those with a hit were picked by preference. About 0.5% of all pairs of compound and target were hits. Values without a mark were called inactive.

Chain of UniProt P31146 (P31146 whole entry, looked up): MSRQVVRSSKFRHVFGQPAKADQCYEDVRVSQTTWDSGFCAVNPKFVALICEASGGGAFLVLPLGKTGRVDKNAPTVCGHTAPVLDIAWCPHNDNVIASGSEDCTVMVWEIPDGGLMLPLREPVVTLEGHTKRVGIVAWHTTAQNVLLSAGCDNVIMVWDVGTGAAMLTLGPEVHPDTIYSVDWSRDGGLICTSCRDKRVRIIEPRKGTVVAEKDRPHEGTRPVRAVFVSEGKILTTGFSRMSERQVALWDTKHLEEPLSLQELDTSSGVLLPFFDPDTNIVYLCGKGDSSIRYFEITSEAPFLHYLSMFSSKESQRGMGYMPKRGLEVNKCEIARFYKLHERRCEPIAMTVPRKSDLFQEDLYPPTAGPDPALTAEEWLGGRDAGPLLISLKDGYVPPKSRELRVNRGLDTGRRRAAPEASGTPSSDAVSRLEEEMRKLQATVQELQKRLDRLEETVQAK
Chain of UniProt O75208 (O75208 whole entry, looked up): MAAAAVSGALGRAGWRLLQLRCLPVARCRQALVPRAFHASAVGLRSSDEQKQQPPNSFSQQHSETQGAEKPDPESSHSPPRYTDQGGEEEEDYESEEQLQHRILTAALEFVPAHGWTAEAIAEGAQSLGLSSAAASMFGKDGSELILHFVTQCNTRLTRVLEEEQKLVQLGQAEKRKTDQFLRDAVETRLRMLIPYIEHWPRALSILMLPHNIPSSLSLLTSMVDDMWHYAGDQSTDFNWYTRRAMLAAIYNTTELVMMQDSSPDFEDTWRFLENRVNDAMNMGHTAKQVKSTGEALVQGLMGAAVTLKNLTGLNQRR
Chain of UniProt Q9UHD1 (Q9UHD1 whole entry, looked up): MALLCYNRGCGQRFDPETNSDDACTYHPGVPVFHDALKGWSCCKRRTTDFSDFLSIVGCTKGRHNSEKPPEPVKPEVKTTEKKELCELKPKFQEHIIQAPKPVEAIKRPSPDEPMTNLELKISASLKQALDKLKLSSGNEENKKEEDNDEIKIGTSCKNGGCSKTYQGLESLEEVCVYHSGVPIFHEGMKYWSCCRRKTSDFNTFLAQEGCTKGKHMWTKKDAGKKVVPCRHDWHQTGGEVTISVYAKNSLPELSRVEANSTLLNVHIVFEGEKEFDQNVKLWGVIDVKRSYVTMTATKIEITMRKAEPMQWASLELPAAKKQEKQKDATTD
Chain of UniProt Q96JB2 (Q96JB2 whole entry, looked up): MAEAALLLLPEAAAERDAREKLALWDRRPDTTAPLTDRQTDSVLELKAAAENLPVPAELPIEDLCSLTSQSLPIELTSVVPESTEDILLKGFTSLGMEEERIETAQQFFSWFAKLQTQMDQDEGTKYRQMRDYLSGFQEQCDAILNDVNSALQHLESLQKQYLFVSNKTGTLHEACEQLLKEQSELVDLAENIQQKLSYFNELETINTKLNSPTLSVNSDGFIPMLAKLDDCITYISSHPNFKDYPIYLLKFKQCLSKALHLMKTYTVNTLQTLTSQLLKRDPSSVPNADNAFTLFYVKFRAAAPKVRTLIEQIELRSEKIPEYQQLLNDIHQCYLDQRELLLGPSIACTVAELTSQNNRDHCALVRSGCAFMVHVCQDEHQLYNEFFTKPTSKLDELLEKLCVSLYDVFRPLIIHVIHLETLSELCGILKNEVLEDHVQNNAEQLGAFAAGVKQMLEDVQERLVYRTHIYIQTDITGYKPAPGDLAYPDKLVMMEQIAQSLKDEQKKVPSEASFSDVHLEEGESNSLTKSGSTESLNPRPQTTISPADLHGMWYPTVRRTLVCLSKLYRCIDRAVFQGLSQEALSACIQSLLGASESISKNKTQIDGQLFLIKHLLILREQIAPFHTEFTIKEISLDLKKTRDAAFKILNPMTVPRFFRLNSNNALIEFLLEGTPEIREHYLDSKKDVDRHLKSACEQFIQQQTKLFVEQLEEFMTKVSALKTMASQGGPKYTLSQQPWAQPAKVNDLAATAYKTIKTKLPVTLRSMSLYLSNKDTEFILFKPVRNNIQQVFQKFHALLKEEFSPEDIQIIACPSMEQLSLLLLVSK
Chain of UniProt P50416 (P50416 whole entry, looked up): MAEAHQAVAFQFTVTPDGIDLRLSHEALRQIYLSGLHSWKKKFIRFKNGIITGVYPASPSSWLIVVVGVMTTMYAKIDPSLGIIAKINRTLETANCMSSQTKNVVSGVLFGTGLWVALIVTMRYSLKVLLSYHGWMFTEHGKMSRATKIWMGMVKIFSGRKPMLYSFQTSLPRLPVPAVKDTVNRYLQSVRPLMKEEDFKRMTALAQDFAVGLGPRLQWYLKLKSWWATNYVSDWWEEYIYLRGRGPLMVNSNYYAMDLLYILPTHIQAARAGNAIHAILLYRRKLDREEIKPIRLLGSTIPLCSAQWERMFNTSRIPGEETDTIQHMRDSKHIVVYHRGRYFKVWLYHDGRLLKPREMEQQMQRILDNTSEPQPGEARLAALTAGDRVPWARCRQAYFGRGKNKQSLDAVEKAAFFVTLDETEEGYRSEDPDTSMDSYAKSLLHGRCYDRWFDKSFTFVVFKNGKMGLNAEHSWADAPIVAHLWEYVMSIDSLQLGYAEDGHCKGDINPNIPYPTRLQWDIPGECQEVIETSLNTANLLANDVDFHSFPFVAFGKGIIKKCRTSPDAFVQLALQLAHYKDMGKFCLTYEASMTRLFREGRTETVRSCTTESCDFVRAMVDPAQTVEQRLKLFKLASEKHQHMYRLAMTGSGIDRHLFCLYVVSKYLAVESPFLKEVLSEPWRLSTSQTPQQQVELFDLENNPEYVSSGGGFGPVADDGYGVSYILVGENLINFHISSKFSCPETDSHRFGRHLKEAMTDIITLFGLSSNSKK
Chain of UniProt P67870 (P67870 whole entry, looked up): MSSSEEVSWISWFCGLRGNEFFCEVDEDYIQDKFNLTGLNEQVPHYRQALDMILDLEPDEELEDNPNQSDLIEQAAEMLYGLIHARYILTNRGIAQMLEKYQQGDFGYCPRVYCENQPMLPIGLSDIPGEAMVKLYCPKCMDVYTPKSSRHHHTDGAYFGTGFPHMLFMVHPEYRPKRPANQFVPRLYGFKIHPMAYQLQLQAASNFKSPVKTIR
Chain of UniProt P50570 (P50570 whole entry, looked up): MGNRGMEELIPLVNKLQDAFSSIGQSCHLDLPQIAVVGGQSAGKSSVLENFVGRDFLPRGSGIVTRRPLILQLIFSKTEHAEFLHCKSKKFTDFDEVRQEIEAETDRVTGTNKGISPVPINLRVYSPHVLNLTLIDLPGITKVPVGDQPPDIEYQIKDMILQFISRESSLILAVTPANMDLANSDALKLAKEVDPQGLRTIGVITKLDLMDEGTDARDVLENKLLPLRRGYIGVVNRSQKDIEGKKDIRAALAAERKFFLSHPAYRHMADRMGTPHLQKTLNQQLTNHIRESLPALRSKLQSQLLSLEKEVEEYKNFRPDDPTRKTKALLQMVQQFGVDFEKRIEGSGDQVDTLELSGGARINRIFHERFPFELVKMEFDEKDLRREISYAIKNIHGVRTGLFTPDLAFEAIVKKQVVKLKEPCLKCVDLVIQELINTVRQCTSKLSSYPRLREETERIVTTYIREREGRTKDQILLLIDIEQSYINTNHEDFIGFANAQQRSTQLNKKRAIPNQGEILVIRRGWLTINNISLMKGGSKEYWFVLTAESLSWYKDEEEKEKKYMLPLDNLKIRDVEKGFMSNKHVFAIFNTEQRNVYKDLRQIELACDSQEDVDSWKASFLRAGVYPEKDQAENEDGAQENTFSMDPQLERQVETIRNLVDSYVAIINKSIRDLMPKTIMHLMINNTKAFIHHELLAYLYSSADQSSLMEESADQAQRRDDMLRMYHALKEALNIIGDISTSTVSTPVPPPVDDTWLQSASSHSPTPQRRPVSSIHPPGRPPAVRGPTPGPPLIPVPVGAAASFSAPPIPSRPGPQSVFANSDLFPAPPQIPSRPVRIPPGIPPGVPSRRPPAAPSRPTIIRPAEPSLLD
Chain of UniProt Q9HCG8 (Q9HCG8 whole entry, looked up): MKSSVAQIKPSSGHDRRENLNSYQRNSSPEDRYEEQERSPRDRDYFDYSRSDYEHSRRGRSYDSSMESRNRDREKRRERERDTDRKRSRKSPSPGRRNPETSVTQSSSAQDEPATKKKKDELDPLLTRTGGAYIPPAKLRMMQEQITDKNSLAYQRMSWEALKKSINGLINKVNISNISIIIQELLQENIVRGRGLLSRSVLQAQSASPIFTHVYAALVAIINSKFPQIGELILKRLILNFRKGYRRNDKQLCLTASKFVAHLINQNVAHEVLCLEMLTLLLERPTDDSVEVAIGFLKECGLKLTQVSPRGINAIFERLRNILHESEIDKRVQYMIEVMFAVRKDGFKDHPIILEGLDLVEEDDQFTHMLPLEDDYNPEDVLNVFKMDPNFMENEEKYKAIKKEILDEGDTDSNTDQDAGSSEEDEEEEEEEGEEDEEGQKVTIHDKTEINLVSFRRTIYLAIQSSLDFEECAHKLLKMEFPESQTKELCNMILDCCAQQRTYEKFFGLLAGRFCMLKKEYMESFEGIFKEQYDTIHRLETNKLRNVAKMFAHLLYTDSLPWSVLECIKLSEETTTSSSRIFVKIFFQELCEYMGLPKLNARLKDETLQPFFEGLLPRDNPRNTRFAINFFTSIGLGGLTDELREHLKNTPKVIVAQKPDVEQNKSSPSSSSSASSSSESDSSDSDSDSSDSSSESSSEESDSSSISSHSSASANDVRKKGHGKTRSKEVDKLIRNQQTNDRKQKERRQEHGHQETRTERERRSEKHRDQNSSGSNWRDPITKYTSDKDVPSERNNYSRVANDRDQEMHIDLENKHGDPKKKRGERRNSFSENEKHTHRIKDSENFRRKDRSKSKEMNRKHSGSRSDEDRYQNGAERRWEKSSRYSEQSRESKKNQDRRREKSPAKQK
Chain of UniProt Q14019 (Q14019 whole entry, looked up): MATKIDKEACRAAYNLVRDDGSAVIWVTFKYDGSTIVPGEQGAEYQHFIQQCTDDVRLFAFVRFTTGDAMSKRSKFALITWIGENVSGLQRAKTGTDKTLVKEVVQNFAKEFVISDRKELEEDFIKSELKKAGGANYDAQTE
Chain of UniProt Q9P003 (Q9P003 whole entry, looked up): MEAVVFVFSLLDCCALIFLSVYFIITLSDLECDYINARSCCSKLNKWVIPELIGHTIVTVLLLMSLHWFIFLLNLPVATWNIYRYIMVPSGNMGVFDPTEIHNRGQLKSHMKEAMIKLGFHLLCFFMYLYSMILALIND

Compound in the test: C1=CC2=NC=CN=C2C=C1/C=C/3\C(=O)NC(=O)S3
The test can be described thus: log2 fold change, soluble protein after heating vs DMSO (PISA); higher = thermal stabilisation; K562 lysate, 10 uM; active = over 0.2 and 3.5 SD of the protein, either way, in both replicates (recomputed). Summed up:
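Pellets of K562 cells were dounce-homogenised in PBS pH 7.4 with 1 mM MgCl2, and the crude extract was held at 1 mg/mL protein for a 30 min treatment with 10 μM compound. Aliquots were heated for 3 min over 48°C-58°C and pooled before NP-40 was added to 0.5% at 4°C. The supernatant from 21,000xg for 90 min was quantified by TMTpro 16plex LC-MS/MS with channel sums equalised. Values are reported from duplicates as log-two fold change in thermal stability relative to solvent controls.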
As for DLGAP5 (UniProt Q15398), the log2 fold change was -0.02. Turning to DCTN1 (UniProt Q14203), the log2 fold change is 0.019. With DOCK10 (UniProt Q96BY6) the figure was -0.094; with DFFB (UniProt O76075), 0.084; with CWC22 (UniProt Q9HCG8), -0.032. Under CHMP4A isoform 2 (UniProt Q9BY43) stands -0.018.

Turning to DDX54 isoform 2 (UniProt Q8TDD1), the log2 fold change was -0.191. Consider DLG3 isoform 2 (UniProt Q92796), for which the log2 fold change was -0.046. As to COG3 (UniProt Q96JB2), the log2 fold change was -0.008.

Consider CMPK2 (UniProt Q5EBM0), for which the log2 fold change is -0.016. In the case of CNOT6L (UniProt Q96LI5), the log2 fold change was 0.007. In the case of CSK (UniProt P41240), the log2 fold change is -0.035.

For CYP24A1 (UniProt Q07973), the log2 fold change is -0.083.

With DAZAP1 (UniProt Q96EP5), the log2 fold change was 0.026. Take CNIH4 (UniProt Q9P003): the log2 fold change is -0.071. With DNM2 (UniProt P50570), the log2 fold change was 0.029.

As to CMIP (UniProt Q8IY22), the log2 fold change is 0.035.

COQ9 (UniProt O75208): the log2 fold change was 0.046. Turning to CNOT2 (UniProt Q9NZN8), the log2 fold change is -0.016. As for DOCK8 (UniProt Q8NF50), the log2 fold change was 0.005. Turning to CSNK2B (UniProt P67870), the log2 fold change was 0.33 (active). Under CPT1A (UniProt P50416) stands -0.05; under DNAH10 (UniProt Q8IVF4), -0.026; under CKAP2 (UniProt Q8WWK9), -0.015.

As for CIC (UniProt I3L2J0), the log2 fold change was 0.027.

As for COTL1 (UniProt Q14019), the log2 fold change was -0.02. Under CHORDC1 (UniProt Q9UHD1) stands 0.004. With CXorf38 (UniProt Q8TB03), the log2 fold change is 0.042. Under DHFR (UniProt P00374) stands 0.045; under CORO1A (UniProt P31146), -0.022; under CHUK (UniProt O15111), -0.019. In the case of DIAPH3 (UniProt Q9NSV4), the log2 fold change was 0.074. On to CIP2A (UniProt Q8TCG1), for which the log2 fold change was -0.019. Under CIAO2A (UniProt Q9H5X1) stands -0.071.
